Measurements reported in PubChem BioAssay (Tox21).
Inconclusive results are not listed. Activity calls are given as the source filed them. Unless noted, calls follow the shape of the dose curve; as a rule, active = well fitted curve in the direction sought with a large enough effect in the repeat runs; inconclusive = weak or mixed curves; inactive = no such curve, though single readings can be large; an effect the other way counts as inactive or inconclusive.

What was measured:
[1] = qHTS assay for small molecule agonists of the p53 signaling pathway (AID 651631; calls by dose curve; also: nearly all actives have a fitted effect of over 15% in size)
Method in brief: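 Read-out is beta-lactamase FRET fluorescence measured 2 h after substrate addition at room temperature, in HCT-116 cells with a p53 response element-driven reporter exposed to compounds for 16 h at 37 °C.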

[2] = qHTS assay for small molecules that induce genotoxicity in human embryonic kidney cells expressing luciferase-tagged ATAD5 (AID 651632); also: nearly all actives have a fitted effect of over 15% in size
Method in brief: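 A rise in luciferase signal from ATAD5-tagged HEK293T cells marks genetic stress. Cells were exposed to compounds for 16 hr at 37C, 5% CO2, then luciferase was quantified after a 30 min room-temperature incubation with Amplite.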

[3] = qHTS assay for small molecule agonists of the p53 signaling pathway - cell viability (AID 651633; calls by dose curve;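 also: p53RE-bla HCT reporter cells with a stable beta-lactamase p53 reporter; series mostly up to about 83 µM; nearly all actives have a fitted effect of over 30% in size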)
Method in brief: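 p53RE-bla cells were treated with compound for 16 hours at 37 C. Cytotoxicity was then measured as CellTiter-Glo luminescence after 30 min at room temperature.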

[4] = qHTS assay for small molecules that induce genotoxicity in human embryonic kidney cells expressing luciferase-tagged ATAD5 - cell viability (AID 651634; calls by dose curve; also: nearly all actives have a fitted effect of over 25% in size)
Method in brief: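 Cytotoxicity counter-readout: after 15.5 hr compound treatment at 37C, live-cell protease activity in ATAD5-luciferase HEK293T cells measured by CellTiter-Fluor fluorescence, 30 min development at 37C.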

[5] = qHTS assay for small molecule disruptors of the mitochondrial membrane potential - cell viability (AID 720634; calls by dose curve;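 also: human HepG2 liver cancer cells; series mostly up to about 83 µM; nearly all actives have a fitted effect of over 20% in size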)
Method in brief: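 Cytotoxicity was quantified from ATP content by CellTiter-Glo luminescence in the same wells as the MMP dye read-out. HepG2 (2,000 cells/well) were plated overnight and exposed to compounds for 1 hr at 37 C.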

[6] = qHTS assay for small molecule disruptors of the mitochondrial membrane potential (AID 720635)
Method in brief: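 HepG2 cells exposed to compound 1 hr at 37C, then Mito-MPS dye 30 min. Ratio read of aggregate (540/590 nm) versus monomer (490/535 nm) fluorescence.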

[7] = qHTS assay to test for compound auto fluorescence at 590 nm (red) in HepG2 cells (AID 720674)
Method in brief: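 HepG2 cells, 2,000 per well in MEM with 10% FBS, attached overnight at 37 C, then got 23 nL compound or DMSO. After 1 hr at 37 C, 5% CO2, red fluorescence was read at 540/590 nm against Rose Bengal sodium as reference.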

[8] = qHTS assay to test for compound auto fluorescence at 535 nm (green) in HepG2 cells (AID 720675)
[9] = qHTS assay to test for compound auto fluorescence at 460 nm (blue) in HEK293 cells (AID 720678)
Method in brief: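 Intrinsic compound fluorescence is recorded in live HEK293 cultures after overnight incubation at 37C, 5% CO2, using excitation 405 nm and emission 460 nm. Values are referenced to triamterene.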

[10] = qHTS assay to test for compound auto fluorescence at 590 nm (red) in HEK293 cells (AID 720679)
Method in brief: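 Red autofluorescence, HEK293 cells: 2,000 cells/well; attach 4-5 hr 37C; add 23 nL cpd or DMSO; incubate o/n 37C 5% CO2; read Ex540/Em590; Rose Bengal sodium reference.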

[11] = qHTS assay to test for compound auto fluorescence at 535 nm (green) in HEK293 cells (AID 720680)
[12] = qHTS assay to test for compound auto fluorescence at 460 nm (blue) in HEK293 cell free culture (AID 720681)
Method in brief: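 Compounds were added to cell-free DMEM with 10% FBS and fluorescence read directly. The blue channel used 405 nm excitation and 460 nm emission, with triamterene as the reference fluorophore.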

[13] = qHTS assay to test for compound auto fluorescence at 535 nm (green) in HEK293 cell free culture (AID 720682)
Method in brief: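 Fluorescein serves as the green reference fluorophore; each compound's intrinsic emission at 535 nm (excitation 485 nm) is reported as an equivalent amount of that dye, measured in serum-containing DMEM without cells.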

[14] = qHTS assay to test for compound auto fluorescence at 590 nm (red) in HEK293 cell free culture (AID 720683)
Method in brief: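 Cell-free wells of DMEM with 10% FBS received compound, and intrinsic fluorescence was read at excitation/emission 540/590 nm. Values expressed as equivalence to Rose Bengal sodium.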

[15] = qHTS assay to test for compound auto fluorescence at 590 nm (red) in HepG2 cell free culture (AID 720684)
Method in brief: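 Auto fluorescence equivalency versus Rose Bengal sodium, red channel Ex/Em 540/590 nm; compounds in cell-free MEM/10% FBS; DMSO vehicle control.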

[16] = qHTS assay to test for compound auto fluorescence at 460 nm (blue) in HepG2 cell free culture (AID 720685)
Method in brief: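 Cell-free plates of MEM plus 10% FBS received 23 nL compound or DMSO vehicle; blue-channel (405/460 nm) intensity scored against triamterene as reference fluorophore.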

[17] = qHTS assay to test for compound auto fluorescence at 535 nm (green) in HepG2 cell free culture (AID 720686)
[18] = qHTS assay to test for compound auto fluorescence at 460 nm (blue) in HepG2 cells (AID 720687)
Method in brief: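 HepG2 cells in MEM with 10% FBS, attached overnight at 37 C, were exposed to compound or DMSO for 1 hr at 37 C, 5% CO2. Blue fluorescence was read at 405/460 nm, with triamterene as reference fluorophore.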

[19] = target: Glucocorticoid receptor (Homo sapiens) (UniProt P04150); assay: qHTS assay to identify small molecule agonists of the glucocorticoid receptor (GR) signaling pathway (AID 720691; active = well fitted activation curve with a large enough effect in the signal ratio in the repeat runs, not every such curve was filed as active; the % refers to the signal ratio)
Glucocorticoid receptor (Homo sapiens), sequence (P04150 whole entry, looked up): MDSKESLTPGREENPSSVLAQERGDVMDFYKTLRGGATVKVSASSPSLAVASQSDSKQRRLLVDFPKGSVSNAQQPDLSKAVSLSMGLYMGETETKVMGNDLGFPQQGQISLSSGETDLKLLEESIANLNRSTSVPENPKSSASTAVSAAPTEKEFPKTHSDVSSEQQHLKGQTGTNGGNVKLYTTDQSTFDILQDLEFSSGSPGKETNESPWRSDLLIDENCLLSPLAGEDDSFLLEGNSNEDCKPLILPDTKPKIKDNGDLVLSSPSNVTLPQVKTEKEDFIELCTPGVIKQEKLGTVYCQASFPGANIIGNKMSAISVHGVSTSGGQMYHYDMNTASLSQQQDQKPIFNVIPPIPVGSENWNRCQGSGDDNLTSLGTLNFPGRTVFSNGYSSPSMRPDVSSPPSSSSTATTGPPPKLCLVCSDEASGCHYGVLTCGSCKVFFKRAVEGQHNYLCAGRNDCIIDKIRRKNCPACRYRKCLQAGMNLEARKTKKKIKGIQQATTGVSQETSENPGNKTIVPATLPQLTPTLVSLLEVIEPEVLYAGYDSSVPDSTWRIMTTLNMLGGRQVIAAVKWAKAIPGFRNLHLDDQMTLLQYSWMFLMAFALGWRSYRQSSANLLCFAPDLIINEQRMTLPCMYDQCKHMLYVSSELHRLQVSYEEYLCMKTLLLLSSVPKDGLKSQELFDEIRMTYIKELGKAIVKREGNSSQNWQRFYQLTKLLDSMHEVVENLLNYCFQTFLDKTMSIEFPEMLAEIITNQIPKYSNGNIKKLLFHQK
Method in brief: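 Agonist-mode qHTS in HeLa cells stably expressing a glucocorticoid-response-element beta-lactamase reporter. Fluorescence intensity read with FRET substrate (2 h, room temperature) after 18 h compound treatment at 37 C.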

[20] = target: Glucocorticoid receptor (Homo sapiens) (UniProt P04150); assay: qHTS assay to identify small molecule antagonists of the glucocorticoid receptor (GR) signaling pathway (AID 720692; active = well fitted inhibition curve with a large enough effect in the signal ratio in the repeat runs, not every such curve was filed as active; the % refers to the signal ratio)
Method in brief: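 Inhibition of dexamethasone-driven (5 nM final) beta-lactamase expression was measured in GRE-reporter HeLa cells over 18 h at 37C. Fluorescence was read after 2 h with the B/G FRET substrate at room temperature.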
% is scaled to controls: 0 for no effect and ±100 for the full control effect.

COc1cc(C(=O)N2CCOCC2)cc(OC)c1OC
inactive: Potency [1] | Potency [2] | Potency [3] | Potency [4] | Potency [5] | Potency [6] | outcome [7] | outcome [8] | Potency [9] | outcome [10] | outcome [11] | Potency [12] | outcome [13] | outcome [14] | outcome [15] | Potency [16] | outcome [17] | Potency [18] | Potency [19] | Potency [20]

O=C(O)/C=C/c1ccc(/C=C/C(=O)O)cc1
inactive: Potency [1] | Potency [2] | Potency [3] | Potency [4] | Potency [5] | Potency [6] | outcome [7] | outcome [8] | Potency [9] | outcome [10] | outcome [11] | Potency [12] | outcome [13] | outcome [14] | outcome [15] | Potency [16] | outcome [17] | Potency [18] | Potency [19] | Potency [20]

CC(C)(C)OC(=O)N1C[C@@H](F)C[C@H]1C(=O)O
inactive: Potency [1] | Potency [2] | Potency [3] | Potency [4] | Potency [5] | Potency [6] | outcome [7] | outcome [8] | Potency [9] | outcome [10] | outcome [11] | Potency [12] | outcome [13] | outcome [14] | outcome [15] | Potency [16] | outcome [17] | Potency [18] | Potency [19] | Potency [20]

O=C1OC(=O)c2cc([N+](=O)[O-])ccc21
inactive: Potency [1] | Potency [2] | Potency [3] | Potency [4] | Potency [5] | Potency [6] | outcome [7] | outcome [8] | Potency [9] | outcome [10] | Potency [12] | outcome [13] | outcome [14] | outcome [15] | Potency [16] | outcome [17] | Potency [18] | Potency [19] | Potency [20]

N#CCc1ccccc1[N+](=O)[O-]
inactive: Potency [1] | Potency [2] | Potency [3] | Potency [4] | Potency [5] | Potency [6] | outcome [8] | Potency [9] | outcome [10] | Potency [12] | outcome [13] | outcome [14] | outcome [15] | Potency [16] | outcome [17]

COCc1ccc(COC)cc1
inactive: Potency [1] | Potency [2] | Potency [3] | Potency [4] | Potency [5] | Potency [6] | outcome [7] | outcome [8] | Potency [9] | outcome [10] | outcome [11] | Potency [12] | outcome [13] | outcome [14] | outcome [15] | Potency [16] | outcome [17] | Potency [18]

O=S(=O)(O)c1ccccc1O
inactive: Potency [1] | Potency [2] | Potency [3] | Potency [4] | Potency [5] | Potency [6] | outcome [7] | outcome [8] | Potency [9] | outcome [10] | outcome [11] | Potency [12] | outcome [13] | outcome [14] | outcome [15] | Potency [16] | outcome [17] | Potency [18] | Potency [19] | Potency [20]

NC(CS)C(=O)O (centres undefined)
inactive: Potency [1] | Potency [2] | Potency [3] | Potency [4] | Potency [5] | Potency [6] | outcome [8] | Potency [9] | outcome [10] | Potency [12] | outcome [13] | outcome [14] | outcome [15] | Potency [16] | outcome [17] | Potency [18]

CCCc1ccc(N)cc1
inactive: Potency [1] | Potency [2] | Potency [3] | Potency [4] | Potency [5] | Potency [6] | outcome [7] | outcome [8] | Potency [9] | outcome [10] | outcome [11] | Potency [12] | outcome [13] | outcome [14] | outcome [15] | Potency [16] | outcome [17] | Potency [18]

CCO[Si](C)(OCC)OCC
inactive: Potency [1] | Potency [2] | Potency [3] | Potency [4] | Potency [5] | Potency [6] | outcome [7] | outcome [8] | Potency [9] | outcome [10] | outcome [11] | Potency [12] | outcome [13] | outcome [14] | outcome [15] | Potency [16] | outcome [17] | Potency [18] | Potency [19]

C1COCCO1
inactive: Potency [1] | Potency [2] | Potency [3] | Potency [4] | outcome [7] | outcome [8] | Potency [9] | outcome [10] | outcome [11] | Potency [12] | outcome [13] | outcome [14] | outcome [15] | Potency [16] | outcome [17] | Potency [18]

CC(C)[C@H](N)C(=O)OCCOCn1cnc2c(=O)[nH]c(N)nc21
inactive: Potency [1] | Potency [2] | Potency [3] | Potency [4] | Potency [5] | outcome [7] | outcome [8] | Potency [9] | outcome [10] | outcome [11] | Potency [12] | outcome [13] | outcome [14] | outcome [15] | Potency [16] | outcome [17] | Potency [18] | Potency [19] | Potency [20]

CCOC(=O)Nc1ccc2c(c1)N(C(=O)CCN1CCOCC1)c1ccccc1S2
inactive: Potency [1] | Potency [2] | Potency [3] | Potency [4] | Potency [5] | fluorescence, relative to Rose Bengal [7] 0.181% [at 18.6 µM] | fluorescence, % of fluorescein control [8] 0.0633% [at 18.6 µM] | fluorescence, % of triamterene [9] -0.0312% [at 18.6 µM] | fluorescence, % of fluorescent control [10] 0.108% [at 18.6 µM] | fluorescence, % of fluorescein [11] 0.023% [at 18.6 µM] | fluorescence, % of fluorescent control [12] 0.0825% [at 18.6 µM] | activity change [13] -0.0159% [at 18.6 µM] | fluorescence, % of fluorescent control [14] -0.268% [at 18.6 µM] | fluorescence, % of Rose Bengal [15] 0.0254% [at 18.6 µM] | fluorescence, % of fluorescent control [16] 0.0956% [at 18.6 µM] | fluorescence, % of fluorescein control [17] -0.013% [at 18.6 µM] | fluorescence, % of fluorescent control [18] -0.0127% [at 18.6 µM] | Potency [19] | Potency [20]
